Data from PubChem BioAssay (NCATS).
Inconclusive results are not listed. Active and inactive are the calls of the source. Unless noted, the call rests on the fitted dose curve; in most records, active means well fitted curve in the direction sought with a large enough effect; inconclusive means small, poorly fitted or top-dose-only effect, or another doubt; inactive means no such curve, though single readings can be large; an effect the other way counts as inactive or inconclusive.

Columns and labels:
[1] = qHTS Assay for Identifying Gametocytocidal Compounds (AID 743244);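 further: on the % scale 0 is the no-effect control and ±100 the full control effect; actives lower the fluorescent signal which means gametocytes are killed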; details: P. falciparum 3D7 stage III-V gametocytes, alamarBlue, 72 h; max response: stronger effect = lower value
How it was run: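 Fluorescence at Ex 525/Em 598 nm, recorded 24 h after alamarBlue addition, reports residual metabolic activity of 3D7 gametocytes (stages III–V) following 72 h compound exposure at 37 °C, 5% CO2.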

[2] = Primary qHTS for Huh7 cytotoxicity: counterscreen for inhibitors of MERS-S pseudotyped particle cell entry (AID 1479147; calls by dose curve); details: outcome: dose series up to 57.1 µM unless noted
[3] = Primary qHTS for inhibitors of MERS-S pseudo-typed particle cell entry (AID 1479149; calls by dose curve; further: nearly all actives have a fitted effect of over 60% in size)
[4] = Primary qHTS for Vero E6 cytotoxicity: counterscreen for inhibitors of SARS-S pseudo-typed particle cell entry (AID 1479150; calls by dose curve); details: outcome: dose series up to 57.1 µM unless noted
[5] = Cytotoxicity counterscreen for inhibitors of SARS-CoV-2 cell entry (AID 1645845; calls by dose curve; further: nearly all actives have a fitted effect of over 50% in size; further: potency means the concentration at half of the fitted maximal effect)
How it was run: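 48 h compound treatment (after 1 h preincubation), HEK293-ACE2 cells, 37 C/5% CO2; ATP luminescence endpoint; normalized to cell wells and media blanks.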

[6] = Primary qHTS to identify inhibitors of SARS-CoV-2 cell entry (AID 1645846; calls by dose curve; further: nearly all actives have a fitted effect of over 45% in size); details: activity change, negative = inhibition: at 57.1 µM (top of the series) unless noted
How it was run: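 HEK293-ACE2 (Expi293F, stable hACE2), 1500 cells/well, o/n 37C; cpd 23 nL pin, 1 h; MLV-PP w/ SARS-CoV-2-S (Wuhan-Hu-1, Δ19 C-term); 48 h 37C; Bright-Glo luminescence; normalized vs S-PP and bald PP.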

[7] = molecular target: Glutathione peroxidase 1 (Homo sapiens) (UniProt P07203); assay: Primary qHTS Assay for Inhibitors of Recombinant Selenoprotein Glutathione Peroxidase 1 (GPX1) (AID 1845191); further: nearly all actives have a fitted effect of over 65% in size
Chain of Glutathione peroxidase 1 (Homo sapiens) (P07203 whole entry, looked up): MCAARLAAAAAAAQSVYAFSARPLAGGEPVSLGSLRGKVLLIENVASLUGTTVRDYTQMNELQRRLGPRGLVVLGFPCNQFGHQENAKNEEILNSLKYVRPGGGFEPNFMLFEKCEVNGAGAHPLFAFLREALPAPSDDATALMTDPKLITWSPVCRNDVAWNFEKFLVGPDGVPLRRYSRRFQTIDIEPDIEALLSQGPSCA
How it was run: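 10 nM GPX1 + cpd, 30 min RT; start w/ 1 mM GSH, 0.5 mM cumene hydroperoxide, 0.5 mM NADPH, 100 nM GR, 0.01% BSA; buffer 50 mM Tris-HCl pH 7.5, 2 mM EDTA, 150 mM NaCl; Fl 340/450, 0 & 15 min.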

[8] = molecular target: Phospholipid hydroperoxide glutathione peroxidase GPX4 (Homo sapiens) (UniProt P36969); assay: Primary qHTS Assay for Inhibitors of Recombinant Selenoprotein Glutathione Peroxidase 4 (GPX4) (AID 1845192); further: nearly all actives have a fitted effect of over 65% in size
Chain of Phospholipid hydroperoxide glutathione peroxidase GPX4 (Homo sapiens) (P36969 whole entry, looked up): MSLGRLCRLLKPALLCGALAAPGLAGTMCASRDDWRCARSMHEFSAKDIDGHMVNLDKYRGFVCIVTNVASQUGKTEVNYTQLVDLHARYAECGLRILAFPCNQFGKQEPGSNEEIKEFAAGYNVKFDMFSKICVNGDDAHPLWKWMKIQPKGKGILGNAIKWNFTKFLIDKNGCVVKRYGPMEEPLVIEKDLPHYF
How it was run: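 NADPH consumption, followed by fluorescence at 340/450 nm between 0 and 15 min, reports GPX4 activity via coupled glutathione reductase (100 nM). Enzyme 200 nM was pre-exposed to compound 30 min; 0.5 mM cumene hydroperoxide and 1 mM GSH served as substrates.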

[9] = Drug repurposing screens with cells derived from glioblastoma tumor samples (AID 1345199); details: GBM patient neurospheres viability, ATP luminescence, 48 h; Potency: tumour line A; series mostly up to 45.9 µM; further: on the % scale 0 is the no-effect control and ±100 the full control effect; nearly all actives have a fitted effect of over 40% in size
How it was run: (§1)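 Four patient lines of CD133+ GBM neurospheres were screened at several concentrations; hits were retested in those lines plus three slower-growing GBM lines, using 48-hour treatment and ATP-based viability.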

astro = assay: as above; details: viability, ATP luminescence, 48 h; series mostly up to 45.9 µM
How it was run: as §1

[10] = qHTS for Inhibitors of the Functional Ribonucleoprotein Complex (vRNP) of Lassa (LASV) Arenavirus: LASV Primary Screen - GLuc reporter signal (AID 1347082; calls by dose curve; tested in HEK293 reporter line; further: on the % scale 0 is the no-effect control and ±100 the full control effect; nearly all actives have a fitted effect of over 60% in size)
[11] = P-glycoprotein substrates identified in KB-3-1 adenocarcinoma cell line, qHTS therapeutic library screen (AID 1346986);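 further: potency means the concentration at half of the fitted maximal effect; potency is for cytotoxicity meaning loss of cell viability; nearly all actives have a fitted effect of over 60% in size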
How it was run: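 Counter-screen: cherry-picked hits retested in the KB pair and in HEK-293 pcDNA/MDR-19 cells ± tariquidar. Primary screen used 72 h CellTiter-Glo viability in KB-3-1 and KB-8-5-11.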

[12] = P-glycoprotein substrates identified in KB-8-5-11 adenocarcinoma cell line, qHTS therapeutic library screen (AID 1346987); further: potency means the concentration at half of the fitted maximal effect; nearly all actives have a fitted effect of over 65% in size
How it was run: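 KB-8-5-11: colchicine-selected sub-line of KB-3-1 over-expressing P-gp; assay medium lacked colchicine. 72 h drug exposure at 37 degree C, CellTiter-Glo.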

[13] = Primary qHTS for inhibitors of nuclear receptor binding SET domain protein 2 (NSD2) in an isogenic RCH-ACV NSD2 p.E1099K mutant (9B) (AID 1645876); further: potency means the concentration at half of the fitted maximal effect; nearly all actives have a fitted effect of over 70% in size
[14] = Primary qHTS for inhibitors of nuclear receptor binding SET domain protein 2 (NSD2) in an RCH-ACV wild type WT cells (2C) (AID 1645877); further: potency means the concentration at half of the fitted maximal effect; nearly all actives have a fitted effect of over 70% in size

CC(=O)[C@@]1(O)CC[C@H]2[C@@H]3CCC4=CC(=O)CC[C@]4(C)C3(F)[C@@H](O)C[C@@]21C (stereo partly drawn)
-3.62%: activity change, negative = inhibition [6]
inactive: max response [1] 7.59% | outcome [2] | Potency [3] | outcome [4] | Potency [5] | Potency [7] | Potency [8] | Potency [9] | Potency (astro)

COC(=O)c1cc(O)cc(OC)c1Oc1cc(C)cc(O)c1C(=O)O
inactive: Potency [10]

COC(=O)C1CC23C=CCN4CCC5(c6ccccc6NC15C2C)C43 (stereo not drawn)
inactive: Potency [10]

O=C(NCCCNc1nc(Nc2ccc(N3CCOCC3)cc2)ncc1C1CC1)C1CCC1
inactive: Potency [7]
active: Potency [11] 10.3 µM | Potency [12] 11.6 µM | Potency [5] 22.4 µM | Potency [13] 5.25 µM | Potency [14] 7.42 µM
